According to PubChem BioAssay (NCI):
The panel holds about 83,000 compounds, 20% with a hit somewhere; the sample as a whole holds those more often.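 The endpoint reported here, percent growth, reads 100 for growth as untreated, 0 for no net growth and -100 for all cells dead.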 Activity calls are given as the source filed them. Rule for the calls: active = growth percent below 10; inactive = the rest.

Each compound was assayed on HCT-116 colon (assay: NCI-60 one-dose screen, 48 h (100 = growth as untreated, 0 = no growth, -100 = all killed)). Details: 10 µM unless noted.

How did the growth turn out when Cc1cc(C)n(CC(=O)Nc2ccc(-c3nc4ccccc4s3)cc2)n1 was run?
Its growth is 107% (inactive).

Which growth does the source give for CNS(=O)(=O)Nc1nccc(Cc2c(C)c3ccc(Oc4ncccn4)cc3oc2=O)c1F here?
Its growth is 19.2% (inactive).

How did the growth turn out when C[C@@H](Oc1cc(-n2cnc3ccc(CN4CCN(C)CC4)cc32)sc1C(N)=O)c1ccccc1C(F)(F)F was run?
The growth was 17.6% (inactive).

COc1ccc(Cl)c(Nc2nc3ccccc3nc2NS(=O)(=O)c2cccc(NC(=O)C(C)(C)N)c2)c1 was tested. Which growth did it give?
The growth was 47% (inactive).

Which growth does the source give for COc1ccc(-c2ccc3c(N4CCOC[C@@H]4C)nc(N4CCOC[C@@H]4C)nc3n2)cc1CO here?
Its growth is 21.9% (inactive).

Which growth does the source give for O=C(Nc1cccc(Cl)c1)Nc1ncc(CCNc2ncnc3ccsc23)s1 here?
Its growth is 17.9% (inactive).

With C#Cc1cccc(Nc2ncnc3cc(OCCOC)c(OCCOC)cc23)c1 as the compound, how does the growth read?
Its growth is 54.1% (inactive).

How did the growth turn out when O=C(Nc1ccc(Nc2ncnc3sc4c(c23)CCOC4)cc1)Nc1ccc(Cl)c(C(F)(F)F)c1 was run?
The growth was 77.5% (inactive).

How did the growth turn out when CCCCN1C(=O)c2cccc3c(-c4ccc5c(c4)ncn5C4CCCCC4)ccc(c23)C1=O was run?
Its growth is 91.7% (inactive).

Which growth does the source give for COc1cc(Nc2c(C#N)cnc3cc(OCCCN4CCN(C)CC4)c(OC)cc23)c(Cl)cc1Cl here?
Its growth is 23.3% (inactive).

For COc1ncc(-c2ccc3nccc(-c4ccnnc4)c3c2)cc1NS(=O)(=O)c1ccc(F)cc1F, which growth is on record?
The growth was -48.7% (active).

C/C(=C(/c1ccc(Cl)cc1)c1ccc(OCCN2CCCC2)cc1)c1ccccc1 was tested. Which growth did it give?
Its growth is 47.4% (inactive).

Which growth does the source give for COc1cc(OC)c(/C=C/S(=O)(=O)Cc2ccc(OC)c(NCC(=O)O)c2)c(OC)c1 here?
Its growth is 6.42% (active).

For Nc1ncnc2c1ccn2-c1cccc(NC(=O)c2ccc(N3CCOCC3)c(C(F)(F)F)c2)c1, which growth is on record?
Its growth is 24.9% (inactive).

For C/C=C/C=N/NC(=S)Nc1ccccc1, which growth is on record?
Its growth is 97.9% (inactive).

With C=CC(=O)Nc1cc(Nc2nccc(-c3cn(C)c4ccccc34)n2)c(OC)cc1N(C)CCN(C)C as the compound, how does the growth read?
The growth was -79.8% (active).

With C[C@@H](NC(=O)c1ncnc(N)c1Cl)c1ncc(C(=O)Nc2cc(C(F)(F)F)c(Cl)cn2)s1 as the compound, how does the growth read?
Its growth is 25.3% (inactive).

COc1cc2c(Oc3ccc4[nH]c(C)cc4c3F)ncnc2cc1OCCCN1CCCC1 was tested. Which growth did it give?
Its growth is 89.3% (inactive).

How did the growth turn out when NC[C@@](O)(c1ccc(Cl)cc1)c1ccc(-c2cn[nH]c2)cc1 was run?
The growth was 0.471% (active).

Cc1cc(O)cc(-c2c(-c3ccnc(-c4cccnc4)c3)cnn2C)c1 was tested. Which growth did it give?
The growth was 71.9% (inactive).

How did the growth turn out when CS(=O)(=O)N1CCN(Cc2cc3nc(-c4cccc5[nH]ncc45)nc(N4CCOCC4)c3s2)CC1 was run?
The growth was 28.3% (inactive).

With CN[C@@H]1C[C@H]2O[C@@](C)([C@@H]1OC)n1c3ccccc3c3c4c(c5c6ccccc6n2c5c31)C(=O)N[C@H]4O as the compound, how does the growth read?
The growth was -49.3% (active).

With O=c1[nH]ccc2c(S(=O)(=O)N3CCCNCC3)cccc12 as the compound, how does the growth read?
Its growth is 81.5% (inactive).

With CCN(CCCOc1ccc2c(Nc3cc(CC(=O)Nc4cccc(F)c4)[nH]n3)ncnc2c1)CCOP(=O)(O)O as the compound, how does the growth read?
Its growth is 47.5% (inactive).

How did the growth turn out when Cn1cc(-c2cnn3c(N)c(Br)c([C@@H]4CCCNC4)nc23)cn1 was run?
The growth was 35.8% (inactive).

With C[C@@H](Nc1cc(F)cc(F)c1)c1cc(C(=O)N(C)C)cc2c(=O)cc(N3CCOCC3)oc12 as the compound, how does the growth read?
The growth was 55.8% (inactive).

COc1ccc2c(CCCc3ccc(Cl)cc3Cl)c3[n+](cc2c1OC)CCc1cc2c(cc1-3)OCO2 was tested. Which growth did it give?
Its growth is -11.6% (active).

With Cn1c(=O)c(F)c(Nc2ccc(I)cc2F)c2c(=O)n(C[C@@H](O)CO)cnc21 as the compound, how does the growth read?
The growth was 9.17% (active).

Which growth does the source give for CC(C)(C)c1cnc(CSc2cnc(NC(=O)C3CCNCC3)s2)o1 here?
The growth was 2.22% (active).

NC1(C(=O)N[C@@H](CCO)c2ccc(Cl)cc2)CCN(c2ncnc3[nH]ccc23)CC1 was tested. Which growth did it give?
Its growth is 45.7% (inactive).

COC(=O)c1ccc2c(C(=Nc3ccc(N(C)C(=O)CN4CCN(C)CC4)cc3)c3ccccc3)c(O)[nH]c2c1 was tested. Which growth did it give?
Its growth is 20.2% (inactive).

For CS(=O)(=O)CCNCc1ccc(-c2ccc3ncnc(Nc4ccc(OCc5cccc(F)c5)c(Cl)c4)c3c2)o1, which growth is on record?
The growth was 41.2% (inactive).

With C1=C\COCc2cc(ccc2OCCN2CCCC2)Nc2nccc(n2)-c2cccc(c2)COC/1 as the compound, how does the growth read?
The growth was 1.18% (active).

With O=C(Nc1cn[nH]c1-c1nc2ccc(CN3CCOCC3)cc2[nH]1)NC1CC1 as the compound, how does the growth read?
Its growth is 3.94% (active).

Which growth does the source give for Cc1cc2c(-c3nc4ccccn4c3N)c(O)c(O)cc2c(O)c1-c1c(C)cc2c(-c3nc4ccccn4c3N)c(O)c(O)cc2c1O here?
The growth was 9.9% (active).
